Only some compounds are listed: those with a hit (about 2.4% of all), similar ones and a draw of the others.
ASK1 inh = inhibitors of human ASK1 kinase | AlphaScreen MKK6 phosphorylation by ASK1, luminescence | inhibition, % at 7.44 µM | 0.99% of 22,000 active | AID 1159602; in the data active = inhibition above about 35%;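 also: 0% = median of compound wells and 100% = no enzyme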
ULK1 primary = blocks human autophagy kinase ULK1 | O75385 | inhibition, % at 5.96 µM | 1.9% of 30,000 active | AlphaScreen Atg13 phosphorylation by ULK1, luminescence; in the data active = inhibition above about 43%;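 also: 0% = median of compound wells and 100% = no enzyme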
Active calls of the source: *; · = no result given; ! = not confirmed by another sample.

SMILES | ASK1 inh | ULK1 primary
FC(F)(F)c1cccc(CNc2ccnc(Nc3ccc(N4CCOCC4)cc3)n2)c1 | 35.9*! | -3.2
Cc1cnc(Nc2ccc(N3CCOCC3)cc2)nc1NCCCN1CCCC1=O | -6.7 | 44.2*
COc1ccc(CCNc2nc(-c3cccc(C(C)=O)c3)nc3nc[nH]c23)cc1 | 2.4 | -17.5
CCOC(=O)c1c(C)oc2c1cc(NS(=O)(=O)c1ccccc1)c1ccccc12 | · | 2.2
CNC(=O)c1ccncc1Nc1cc(Nc2ccc3c(c2)CC(=O)N3)ncc1C(F)(F)F | 11.2 | 56.2*
COc1cc(Nc2nc(Nc3ccncn3)ncc2C)cc(OC)c1OC | 22.9 | 14.8
COc1ccc(-c2ncc(C(=O)NCc3cccc(C(F)(F)F)c3)s2)cn1 | -8.4 | -10.6
Cc1ncn(-c2ccc(Nc3ncc4ccnc(-c5ccccc5)c4n3)cc2)n1 | 2.0 | 0.2
CN(C)c1cccc(Nc2ccc(-n3cc(CC(=O)NC4CC4)c4ccccc43)nn2)c1 | 10.7 | 22.7
NC(Cc1cc(I)c(Oc2ccc(O)c(I)c2)c(I)c1)C(=O)O (centres undefined) | · | -6.8
N[C@@H]1CC[C@@H](C(=O)Nc2ccc3[nH]ncc3c2)C1 | -3.2 | 65.3*
CC(=O)c1ccc(Nc2nccc(-c3ccc(NS(C)(=O)=O)cc3)n2)cc1 | -22.4 | 55.1*
COc1cc(Nc2ncc(C)c(NCCOc3ccccc3)n2)cc(OC)c1OC | 5.0 | 63.5*
Cc1cnc(Nc2ccc3ncccc3c2)nc1NCCc1ccc(O)cc1 | 4.0 | 51.0*
FC(F)(F)c1ccc(Cn2cnc3c(NCc4ccccc4)nc(Nc4cnccn4)nc32)cc1 | 10.8 | 0.3
O=C(Nc1cncc(-c2ccc3[nH]ncc3c2)c1)C(O)c1ccc(Cl)cc1 (centres undefined) | 13.7 | 19.6
O=C(Nc1ccc(N2CCOCC2)cc1)c1cccc(Nc2ccncn2)n1 | -30.4 | 52.5*
O=C(Nc1ccc(N2CCOCC2)cc1)c1csc(Nc2ncccn2)n1 | -18.6 | 53.1*
CCCCC(CC)CCC(CC(C)C)OS(=O)(=O)O (centres undefined) | · | 94.6*
Oc1ccc(CCNc2nc(Nc3ccncc3)nc3nc[nH]c23)cc1 | -70.8 | 50.9*
Cn1cc(-c2nc(Nc3ccc(-n4cnc(N5CCOCC5)n4)cc3)ncc2Br)cn1 | -56.8 | 61.3*
Cc1cc(O)c2c(c1)Cc1cccc(O)c1C2=O | · | 44.2*
O=C(NCCCN1CCCC1=O)c1cnc(NCc2cccnc2)s1 | -16.3 | -0.8
CC(=O)Nc1ccc(Nc2nc(NCCCN3CCCC3=O)ncc2C)cc1 | -13.8 | 35.2
COc1ccc(-c2ncc(C)c(NCCc3ccc(O)cc3)n2)cc1 | 7.6 | 6.1
SMILES | ASK1 inh | ULK1 primary
CC(=O)Nc1ccc(Nc2cc(-c3ccc(C(N)=O)cc3)ncn2)cc1 | -2.7 | -6.3
CC(=O)Nc1ccc(Nc2cc(Nc3ccncn3)nc(N)n2)cc1 | 4.2 | 4.8
COc1cc(Nc2nc(NCCc3ccc(O)cc3)c3ncn(CCN4CCCC4=O)c3n2)cc(OC)c1OC | 3.5 | -5.1
c1ccc(CN2CCC(Nc3cc(Nc4ccc(N5CCOCC5)cc4)ncn3)CC2)cc1 | -4.8 | 8.4
NC(=O)c1ccc(-c2nc(Nc3ccc(N4CCOCC4)cc3)c3[nH]cnc3n2)cc1 | 12.7 | 13.7
Cc1cnc(Nc2ccc(N3CCOCC3)cc2)nc1Nc1ccc(N2CCOCC2)cc1 | 21.3 | 13.5
CC(C)(O)c1ccccc1CC[C@@H](SCC1(CC(=O)O)CC1)c1cccc(/C=C/c2ccc3ccc(Cl)cc3n2)c1 | · | 43.0*
O=C(NCCOc1ccccc1)c1cc(N2CCN(c3ccccn3)CC2)nc2ccccc12 | 8.0 | 1.7
Cc1ncn(-c2ccc(Nc3ncc4cccc(-c5ccnn5C)c4n3)cc2)n1 | -26.3 | 51.7*
Cc1ncn(-c2ccc(Nc3nccc(-c4ccc(N5CCC(O)CC5)nc4)n3)cc2)n1 | 0.0 | 45.9*
CCCNc1nc(-c2ccccc2)nc2c1ncn2CCN1CCCC1=O | 5.3 | 2.2
CC(C)n1cnc2c(Nc3ccc(N4CCOCC4)cc3)nc(-c3ccc(C(N)=O)cc3)nc21 | 10.4 | 62.6*
CC(C)S(=O)(=O)Nc1ccc(-c2ccnc(Nc3ccc(S(N)(=O)=O)cc3)n2)cc1 | -8.6 | 50.3*
CC(=O)Nc1ccc(NC(=O)c2cccc(Nc3ccc(N4CCOCC4)cc3)n2)cc1 | -10.5 | 42.3
O=C1N(Cc2ccccc2OC(F)F)CCN1c1ccc(C(F)(F)F)cn1 | · | 3.8
CNC(=O)c1ccccc1Nc1cc(Nc2ncccc2C)ncc1C(F)(F)F | -3.3 | 62.4*
CNC(=O)c1cc(F)c(F)cc1Nc1cc(Nc2ccc(N3CCOCC3)cc2OC)ncc1C(F)(F)F | 7.5 | 69.0*
c1ccc(Nc2ccnn2-c2ccnc(Nc3ccc(N4CCOCC4)cc3)c2)cc1 | 34.5 | -13.4
O=C(Nc1ccc2[nH]ncc2c1)C1CCNCC1 | -2.0 | 55.9*
CCN1CCN(c2cc(C#N)cc(-c3ccnc(Nc4ccc(N5CCOCC5)cc4)n3)c2)CC1 | -31.6 | 52.9*
Nc1cccc(-c2cc(NCc3ccccc3)nc(N)n2)c1 | -9.8 | -12.1
NC(=O)c1ccc(-c2nc(Nc3ccc(N4CCOCC4)cc3)c3ncn(Cc4ccc(C(F)(F)F)cc4)c3n2)cc1 | 22.0 | -0.1
NC(Cc1ccccc1)c1nc2ccc(-c3cncc4ccccc34)cc2[nH]1 (centres undefined) | 3.8 | 56.8*
CC[C@@H](C(=O)[C@@H](C)[C@@H](O)[C@H](C)CCc1ccc(C)c(O)c1C(=O)O)[C@H]1O[C@](CC)([C@H]2CC[C@](O)(CC)[C@H](C)O2)C[C@@H]1C | · | 69.8*
CCCNc1nc(Nc2nc3ccccc3n2C)nc2c1ncn2C1CCCCC1 | 1.6 | 41.1
SMILES | ASK1 inh | ULK1 primary
CC(C)N(CCNc1nc(N2CCc3ccccc3C2)nc2c1ncn2C1CCCCC1)C(C)C | -7.0 | 7.8
Cc1cc(NCCc2ccccn2)nc(-c2ccccc2)n1 | -9.4 | -6.1
COc1ccc2c(c1)CC(C(=O)Nc1ccc(-c3cn[nH]c3)cc1OCCO)CO2 (centres undefined) | 16.5 | 6.4
Cc1cccc(C)c1N1C(=O)CC(SC(C)(C)C(N)C(=O)O)C1=O (centres undefined) | · | -0.9
COc1ccc(CCNc2nc(Nc3ccc(-n4ccnc4)cc3)nc3nc[nH]c23)cc1 | -16.9 | 26.8
CN1CCN(C(=O)c2ccc(-c3cccc(C(=O)NCc4ccccc4)n3)cc2)CC1 | 14.5 | 70.2*
c1cc(OCCN2CCCCC2)cc(-c2n[nH]c3ccc(-c4ncn[nH]4)cc23)c1 | -12.2 | 44.9*
CCN(CC)C(=O)C1CCCN(c2cc(C(=O)NCc3ccccc3)ccn2)C1 (centres undefined) | 2.5 | 5.7
N#Cc1cc(-c2ccnc(Nc3cccc(N)c3)n2)ccc1N1CCCC1 | 19.4 | 41.3
O=C(NCCCN1CCCC1=O)c1cccc(NCCCN2CCCC2=O)c1 | 2.4 | -12.8
COc1cc(Nc2nc(-c3ccc(C(=O)NC4CC4)cc3)ncc2C)cc(OC)c1OC | 21.1 | 35.2
O=C(Nc1ccc(-c2cn[nH]c2)cc1)C1CNC[C@H]1c1cccc(C(F)(F)F)c1 (some centres undefined) | -19.2 | -13.8
FC(F)(F)c1ccc(Nc2nc(NCc3cccc(C(F)(F)F)c3)c3[nH]cnc3n2)cc1 | -8.5 | -12.6
COc1cc(N2CCOCC2)ccc1Nc1cc(NCc2ccccn2)c(C(F)(F)F)cn1 | 11.5 | 16.6
COc1cc2nc(Nc3ccc(-n4ccnc4)cc3)nc(Nc3ccc(NC(C)=O)cc3)c2cc1OC | 13.4 | -28.5
NC(=O)c1ccccc1Nc1nc(Nc2ccc(N3CCOCC3)c(F)c2F)ncc1Cl | -51.7 | 38.8
Cc1nc(C)n(-c2ccc(Nc3nccc(-c4cc(-n5cncn5)cc(-n5cncn5)c4)n3)cc2)n1 | 9.7 | 16.9
CC(=O)Nc1ccc(Nc2nc(Nc3cccc(N(C)C)c3)nc3c2ncn3Cc2ccc(C(F)(F)F)cc2)cc1 | -10.7 | 36.7
CC(C)n1cnc2c(NC3CC3)nc(NCc3cccnc3)nc21 | -0.9 | 40.9
CCN(CC)C(=O)C(=O)N/N=C/c1cccc(OC)c1OC | · | -8.9
O=C(NCCN1CCOCC1)c1cccc(Nc2ccc(N3CCOCC3)cc2)n1 | 2.4 | 8.4

Compound activity as filed in PubChem BioAssay.
